Source: PubChem BioAssay (ICCB-Longwood Screening Facility, Harvard Medical School)
An excerpt weighted towards active compounds, which were near 1.5% of everything screened.
MbtI inh: inhibitors of Mycobacterium tuberculosis siderophore enzyme MbtI; purified MbtI enzyme, fluorescence intensity read-out; inhibition, % (test concentration not listed); hit rate 0.89% among 100,000; in the data active means inhibition mostly above about 56%, no sharp cut-off; inactive means mostly below about 77%
Target sequence (P9WFX0 whole entry, looked up): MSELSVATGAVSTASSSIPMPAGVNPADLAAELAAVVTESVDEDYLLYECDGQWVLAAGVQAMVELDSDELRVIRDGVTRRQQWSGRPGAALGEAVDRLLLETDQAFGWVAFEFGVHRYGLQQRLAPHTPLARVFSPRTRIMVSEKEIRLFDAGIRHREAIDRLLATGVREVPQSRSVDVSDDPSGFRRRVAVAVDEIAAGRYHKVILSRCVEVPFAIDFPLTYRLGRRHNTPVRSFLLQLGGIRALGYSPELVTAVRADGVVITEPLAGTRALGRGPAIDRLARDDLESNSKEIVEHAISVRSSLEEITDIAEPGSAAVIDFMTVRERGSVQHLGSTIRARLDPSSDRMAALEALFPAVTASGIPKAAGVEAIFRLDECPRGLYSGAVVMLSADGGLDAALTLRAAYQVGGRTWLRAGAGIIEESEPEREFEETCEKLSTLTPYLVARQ
PV pol inh: inhibitors of poliovirus RNA polymerase binding and polymerization | poliovirus polymerase elongation, fluorescence polarization; stronger effect = lower value | hit rate 0.66% among 150,000 | % elongation, % (compound at 16.7 µg/mL) | P03300; in the data active means % elongation below about 90%
MenB inh: Mtb MenB enzyme inhibition; MenB enzyme assay, absorbance read-out; hit rate 0.43% among 100,000; inhibition, % (no concentration beside the values); AID 540299; P9WNP5; in the data active means inhibition above about 21%, passing the limit was not always enough
Active calls of the source: *; i = inactive; nt = not tested or not shown.

SMILES | MbtI inh | PV pol inh | MenB inh
Cc1nn(-c2ccccc2)c(Cl)c1C(=O)N1CCN(C)CC1 | -9 | 104 | nt
COc1cccc(CNC(=O)Cn2ncn3cccc3c2=O)c1 | -3 | 105 | 5
CC1=CC(=C2C(=O)c3ccccc3C2=O)C=C(C)N1CCN1CCOCC1 | 4 | nt | -35
Cc1cc(C(=O)Oc2ccc(C#N)cc2)c(C)s1 | -11 | 102 | 0
C(=C\C1Nc2ccccc2-c2nc3ccccc3n21)/c1ccccc1 (stereo not given) | 109 | 98 | -7
O=C(CCN1c2ccccc2Sc2ccccc21)OC1CCOC1=O (stereo not given) | -3 | 104 | -62
Clc1nsc2ccccc12 | 96 | nt | -42
CN(C)S(=O)(=O)c1cccc(-c2nnc3n2N=C(c2ccccc2)C(CC(=O)O)S3)c1 (stereo not given) | 99* | 75* | 0
NC(=S)Cc1ccc(CC(N)=S)o1 | 82* | 95 | -23
Cn1c2ccccc2c2nnc(SCCN3CCCCC3)nc21 | -8 | 102 | -11
CC(C)CN(C(=O)c1ccc(=O)n(C)n1)c1nc2ccccc2s1 | 23 | 104 | -8
CCCc1nnc(N)s1 | 2 | 104 | nt
S=C1CCc2ccccc2N1Cc1ccccc1 | -5 | 106 | -3
CCCCN(C)C(=O)C1CCN(Cc2ccc(OCC)cc2)CC1 | nt | 45* | 3
Cc1cc(=S)nc(C(C)C)[nH]1 | 91* | 100 | -53
Cc1cccc(C(=O)Nc2sc3c(c2C(=O)O)CCCC3)c1 | nt | 105 | nt
CN(C)C(=S)Nc1ccc2c(c1)OCO2 | 92* | 102 | -38
CN(C)c1cccc(C(=O)Oc2ccccc2Cl)c1 | 85 | 96 | -25
NN1C(=O)NC2(CCCCC2)C1=O | 1 | 106 | 1
CCOC(=O)c1ccc(N)cc1 | -2 | 102 | -8
CC(C)NC(=O)c1cccc(N2CCCS2(=O)=O)c1 | 9 | 99 | 3
CCC(c1nnc(SCC(=O)NCC(C)C)o1)N(C)C (stereo not given) | -3 | 104 | -7
Nc1nonc1C(=O)NN=c1c(=O)c2ccccc2c1=O | -26 | 47* | i
N#Cc1cccc(NC(=O)c2c(Cl)nc3sccn23)c1 | 0 | 101 | nt
CC(C)CCN1COc2ccc3c4c(oc3c2C1)C(=O)c1ccccc1C4=O | 3 | 92 | -1
SMILES | MbtI inh | PV pol inh | MenB inh
O=C(NC1CCCCC1)Oc1cc2oc(=O)sc2cc1Cl | 16 | 98 | -55
Cc1nnsc1C(=O)Oc1ccc(Cl)cc1 | nt | 102 | nt
COc1ccc(CC(=O)n2[nH]c(=O)cc(C)c2=O)cc1OC | 56* | 99 | 0
CN(Cc1nccn1C)c1ncnc2sc3c(c12)CCCC3 | 4 | 102 | -8
Cc1ccc(C)n1-c1ccc(C(=O)NCC(=O)O)cc1 | 8 | 69* | -13
COc1ccc(OC)c(CNC(=O)c2cc3c(-c4ccc(OC)c(OC)c4)nn(C)c3s2)c1 | nt | 107 | nt
O=C(O)c1cc2ccccc2c(=O)[nH]1 | 89 | 95 | -25
CCn1cc(C(=O)N2CCN(c3ccccc3)CC2)c(=O)c2cc(S(=O)(=O)N(C)C3CCCCC3)ccc21 | nt | 68* | nt
Cc1nc(-c2cc(C(=O)O)n(C)c2)cs1 | 19 | 99 | 3
CCN1C(=O)C(=Cc2ccc(N(C)C)cc2)C(=O)N(CC)C1=S | -2 | 102 | -12
O=C(CC(NC1CCCC1)C(=O)O)Nc1ccc(Oc2ccccc2)cc1 (stereo not given) | -10 | 105 | -39
CCn1c(SCC(=O)c2ccc(C)cc2)nnc1C1CC1 | 6 | 99 | 25
CCS(=O)(=O)c1ccc2oc(=O)c(/C=C(\O)C(C)(C)C)nc2c1 | 10 | 100 | 55*
O=S(=O)(NC1CCc2ccccc21)c1ccc(S(=O)(=O)N2CCCC2)cc1 (stereo not given) | -5 | 102 | 39*
Cc1ccc(S(=O)(=O)n2nc(C)cc2C)cc1 | 5 | 104 | 7
O=c1[nH]c(CN2CCN(Cc3ccccc3)CC2)nc2ccccc12 | -4 | 104 | 4
C=CCn1c(=O)[nH]c2nc3cc(N=CN(C)C)ccc3nc2c1=O | 6 | -6.0* | -49
CN1C(=O)/C(=C\c2cccs2)c2ccccc21 | 4 | 103 | nt
CC(C)c1cccc(C(C)C)c1O | -8 | 100 | -9
O=C(Nc1cc(C(F)(F)F)cc(C(F)(F)F)c1)C(=S)N1CCCCC1 | nt | 76* | 1
CC(N=C1NS(=O)(=O)c2ccccc21)C(=O)OCc1ccccc1F (stereo not given) | 12 | 100 | -30
CCCCn1c(N)c(N2CCC(C(N)=O)CC2)c(=O)[nH]c1=O | -12 | 104 | -9
O=c1[nH]nc(SCc2csc(-c3ccccc3)n2)c(=O)[nH]1 | 11 | 102 | -6
O=C(NCc1cccn1Cc1ccccc1)Nc1ccccc1 | -10 | 99 | 11
Nn1c(-c2ccco2)n[nH]c1=S | 63 | 106 | -19
SMILES | MbtI inh | PV pol inh | MenB inh
Cc1ccc2oc(=O)c3cnn(CC(=O)Nc4cccnc4)c3c2c1 | -6 | 102 | -4
O=S(=O)(Nc1ccc(O)c(Sc2ncn[nH]2)c1)c1ccccc1 | 6 | 100 | -18
S=c1[nH]nc(CCn2c3ccccc3c3ccccc32)n1-c1ccccc1 | 122 | 103 | -43
O=C1NN=C2C3CC(CC12)C1=NNC(=O)C1C3 (stereo not given) | -1 | 98 | 18
CC(C)(C)C1=CC(=O)c2c(ccc(C(C)(C)C)c2O)C1=O | 10 | 98 | -18
Cc1ccc(C)c(C(=O)/C=C/C(=O)O)c1 | nt | 102 | 67*
CCN(CC)CCNC(=O)c1ccc2c(=O)n3nc(Nc4ccccc4)sc3nc2c1 | nt | 81* | nt
O=C(Cn1cnc2ccccc21)Nc1ccccc1 | -20 | 102 | -16
CN1C(=O)/C(=C/c2ccc(I)o2)C(=O)NC1=S | 83* | 95 | -116
CCOCCCNc1n[nH]c(=S)s1 | 93 | 88* | -2
Nn1c(SCc2ccccc2)n[nH]c1=S | 70* | 96 | -5
O=C(COC(=O)C1CC2C=CC1C2)Nc1cccc(C(F)(F)F)c1 (stereo not given) | -2 | 106 | -10
COc1cccc2c(C)cc(=O)[nH]c12 | -4 | 104 | nt
CCCNC(=O)C1=C(C)C(=O)OC12CCN(S(C)(=O)=O)CC2 | -6 | 101 | -16
CCC1CCCCN1C(=O)c1cc2ccccc2oc1=O (stereo not given) | nt | 59* | -8
O=C1CSc2ccc(C(=O)OCC(=O)N3CCCc4ccccc43)cc2N1 | 60* | 102 | 8
CN(C)C(=S)Nc1cccc2ccccc12 | 1 | 103 | -22
CCNC(=S)N(C)c1ccc(O)cc1 | -7 | 100 | -24
CCOC(=O)c1c(NC(=O)c2cc(CC)on2)sc(C)c1C | nt | 90* | nt
COC(=O)c1cc(N2C(=O)C3C4C=CC(C)(O4)C3C2=O)ccc1Cl (stereo not given) | 81* | 104 | -7
O=C(O)CON=C1C2CC3CC(C2)CC1C3 | 0 | 78* | 10
COc1ccccc1N1CCN(C(=O)c2ccccc2C(F)(F)F)CC1 | -9 | 100 | -5
CCC1Sc2cc(S(=O)(=O)Nc3cccc(Cl)c3)ccc2NC1=O (stereo not given) | -6 | 102 | 1
CCn1cc(C(=O)N2CCN(c3ccc(F)cc3)CC2)c(=O)c2cc(S(=O)(=O)N(C)C3CCCCC3)ccc21 | nt | 107 | nt
Cc1ccc(C(=O)N/C(=C/c2ccccc2)C(=O)NCc2ccco2)cc1 | -22 | 102 | 46*
COc1cc(Cl)c(C)cc1NC(=S)N(Cc1ccccc1C)CC1CCC(C(=O)O)CC1 (stereo not given) | 52* | 98 | -11
CC(=O)NCCCc1[nH]n(-c2ccccc2)c(=O)c1NC(=O)c1ccccc1 | 21 | 87* | 10
